In the library only some 2.7% were active in any assay of this set; here they are far more common.
gsp ag: gsp mutant agonism. Potency, µM (titrated, usually from 76.9 µM), for the others: at the highest dose activation (cAMP increase), most hits filed as activators. 340,000 compounds, 0.13% hits. gsp mutant cells, cAMP HTRF, 30 min. AID 624287; active = well fitted activation curve with a large enough effect; inconclusive = small, poorly fitted or top-dose-only effect, or another doubt; inactive = no such curve, though single readings can be large or run the other way; cell line not stated here;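 note: phosphodiesterase inhibitor Ro 20-1724 added with compounds to block cAMP breakdown; potency is the fitted concentration of half-maximal effect; nearly all actives have a fitted effect of over 60% in size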
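Cells stably selected in G418 were plated at 2000/well, grown 16-24 hr, then given compounds in DMSO with the PDE inhibitor […] (300 uM solution added) for 30 min at 37C; cAMP was read by HTRF.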
pAkt inh: Akt phosphorylation inhibition. AID 651550. activity change, % for hits at 50 µM. 360,000 compounds, 0.32% hits. Neuro2A IGF-stimulated pAkt S473 HTRF, 20 min; hits give low values; in the data active = activity change below about -80%; inconclusive = mostly about -51% to -80%; note: % is set by controls: 0 for no effect and ±100 for the full control effect
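Neuro2A cells (4,500/well, DMEM with 0.5% FBS) were treated with compound at a single 50 µM final concentration, stimulated with 6 nM IGF for 20 min at 37 °C, and lysed. Phospho-Akt Ser473 was read by HTRF as 665/615 ratio ×10^4.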
RXFP1 agonist: agonists of human relaxin receptor RXFP1; Q9HBX9; HEK293T-RXFP1 cAMP TR-FRET, 30 min; response scale: percent of porcine relaxin response, buffer zero; Potency, µM (series often up to 57.5 µM), without a hit: at the top dose activation, hits mostly activators; 370,000 compounds, 0.3% hits; AID 2676; active = well fitted activation curve with a large enough effect; inconclusive = small, poorly fitted or top-dose-only effect; note: potency is the fitted concentration of half-maximal effect; % is set by controls: 0 for no effect and ±100 for the full control effect; nearly all actives have a fitted effect of over 60% in size
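HEK293 cells stably expressing RXFP1, treated 30 min at 37C with compounds plus PDE4 inhibitor Ro 20174; cAMP measured by HTRF TR-FRET. Normalized to buffer and 29 nM porcine relaxin; EC50 by Hill fit.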
ClpP mod: qHTS Assay for Activators of ClpP | purified B. subtilis ClpP, FRET peptide cleavage, 20 min | Potency, µM (highest dose often 57.5 µM), for the others: top-dose activity change, negative = active | 340,000 compounds, 1.9% hits | AID 651965, 2013; active = well fitted falling curve with a large enough effect; inconclusive = small, poorly fitted or top-dose-only effect; inactive = no such curve, though single readings can be large or run the other way; note: potency is the fitted concentration of half-maximal effect; the source files actives as falling curves though it sought activators and does not explain the sign; nearly all actives have a fitted effect of over 65% in size
Target sequence (P80244 whole entry, looked up): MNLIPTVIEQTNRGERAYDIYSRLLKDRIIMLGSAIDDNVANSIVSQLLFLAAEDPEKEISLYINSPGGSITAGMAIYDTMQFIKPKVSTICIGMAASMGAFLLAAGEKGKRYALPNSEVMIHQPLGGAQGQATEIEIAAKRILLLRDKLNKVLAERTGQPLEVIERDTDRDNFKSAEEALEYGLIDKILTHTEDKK
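Buffer: 100 mM Tris/HCl pH8, 100 mM KCl, 0.05% low protease BSA, 2.5% glycerol, 0.01% Tween-20. ClpP 10 microg/mL final; 20 min RT; delta FRET normalized to ADEP and DMSO controls.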
RXFP1 antag: blocks the human relaxin receptor RXFP1; activity change, negative = inhibition, % at 57.5 µM; HEK293-RXFP1, relaxin-stimulated cAMP HTRF, 30 min; hits give low values; AID 1259400; 350,000 compounds, 0.59% hits;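 active = activity change of -60% or lower, but not beyond a set lower limit; inconclusive = change between -60% and -40%, or beyond the set limit; inactive = change above -40%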; note: % is set by controls: 0 for no effect and ±100 for the full control effect
gsp antag: antagonists of gsp mutant (McCune-Albright syndrome). gsp-mutant cells, cAMP HTRF, 30 min. Potency, µM (top dose mostly 76.9 µM), for the others: at the highest dose activity change, negative = inhibition, hits mostly inhibitors. 340,000 compounds, 0.4% hits. AID 624288; calls by dose curve; cell line not stated here;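 note: intracellular cAMP measured with PDE inhibitor Ro 20-1724 present during compound exposure; potency is the fitted concentration of half-maximal effect; % is set by controls: 0 for no effect and ±100 for the full control effect; nearly all actives have a fitted effect of over 65% in size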
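Cells, 2000/well, grown 16–24 h in DMEM 10% FBS with 0.5 mg/ml G418, then compounds plus […] (300 uM addition stock), 30 min at 37C. cAMP read by HTRF (cAMP-d2 and anti-cAMP antibody-K in lysis buffer) after 30 min RT.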
Active calls of the source: *; i = inactive; u = inconclusive; x = not tested or not shown; [ ] = remark or other dose.

SMILES | gsp ag | pAkt inh | RXFP1 agonist | ClpP mod | RXFP1 antag | gsp antag
COc1ccc(-n2c(N)c(C(=O)NCc3ccco3)c3nc4ccccc4nc32)c(OC)c1 | 7.2% | i | 1.6% | 11.2µM* | -10.0 | -12.6%
CS(=O)(=O)N1CCN(C2C3CC4CC(C3)CC2C4)CC1 (stereo not given) | 20.9% | i | -2.3% | -2.3% | -0.9 | 2.2%
CCOC(=O)c1ccccc1NC(=O)c1c(-c2ccccc2)noc1C | x | x | 3.2% | -17.2% | -15.0 | x
C[C@@H]1CN([C@H](C)CO)C(=O)c2cc(/C=C/c3ccccc3)cnc2O[C@H]1CN(C)C(=O)NC1CCCCC1 | -22.9% | i | x | 4.0% | 0.4 | x
CC1=C(c2ccc(C(C)C)cc2)S(=O)(=O)N=C1N1CCN(c2ccccc2F)CC1 | x | x | 12.0% | 1.1% | -0.4 | x
CN1c2ccccc2C(O)=C(C(=S)Nc2ccc(Cl)cc2)S1(=O)=O | 2.7% | i | -1.8% | -0.2% | -4.4 | 28.2µM*
O=C(COc1ccc2c(c1)C(=O)CC1(CCCCC1)O2)NCc1ccccc1 | -0.3% | i | 3.1% | -17.2% | 2.0 | -11.5%
Cc1ccc(-c2nc3ccccc3o2)cc1NC(=S)NC(=O)c1cc2ccccc2o1 | 4.1% | i | 0.7% | 15.8µM* | 16.8 | 6.1%
C=C1CC(C(=O)N/N=C/c2ccc(O)cc2)C1 | -4.0% | i | 3.0% | 11.2µM* | -5.9 | 13.0%
COc1ccc(NC(=O)c2oc3ccccc3c2NC(=O)c2cc3ccccc3o2)c(OC)c1 | x | x | -1.5% | u | x | x
NC(=O)C1(Nc2ccccc2)CCCC1 | -6.0%[15.4 µM] | i | x | 0.8% | -8.8 | -3.6%
Cc1cccc(C(=O)Nc2ccc3nc(SCC(=O)N4CCCC4)sc3c2)c1 | x | x | -1.6% | -8.6% | -66.1* | x
CCCCNC(=O)c1cnc2sc(N3CCCCCC3)nn2c1=O | x | x | -0.6% | 25.1µM* | u | x
CCOC(=O)c1c(NC(=O)c2ccc(C)cc2)sc2c1CC(C)(C)OC2 | -2.6% | i | 0.0% | 25.1µM* | -4.5 | -12.0%
Cc1ccc(-c2noc(CCC(=O)NCCN3CCN(Cc4ccccc4)CC3)n2)cc1 | -4.7% | i | -0.5% | 28.2µM* | -0.1 | -0.4%
CCOc1ccc(NC(=O)CSc2nnc3c(n2)[nH]c2ccc(S(=O)(=O)N4CCCCC4)cc23)cc1 | x | x | x | -3.3% | x | x
Cc1ccc(C(=O)NCC(c2cccnc2)N2CCc3ccccc3C2)cc1C (stereo not given) | x | x | -0.8% | -2.9% | -24.6 | x
O=C(CSCc1ccc(Cl)cc1)Nc1cc([N+](=O)[O-])ccc1O | 13.9% | i | -0.4% | x | 5.3 | u
Cc1cccc(NC(=O)c2ccc(COc3ccc(Cl)cc3Cl)o2)n1 | 6.2% | -127.7%* | 0.2% | -2.2% | -11.0 | 6.3%
Cc1ccc(NC(=O)c2nc(S(=O)(=O)Cc3ccccc3C)ncc2Cl)cc1C | -0.9%[15.4 µM] | i | -0.4% | x | -74.1* | -9.2%
c1ccc(SSc2ccccn2)nc1 | -4.4%[15.4 µM] | i | x | x | -66.5* | 0.5%
Cc1cc(=O)oc2cc(NC(=O)C(C)Oc3cccc(Cl)c3)ccc12 (stereo not given) | 3.6% | i | 3.6% | 10µM* | -5.0 | 1.0%
CCCn1c(=O)c2c(C(=O)OCC)cc(-c3ccco3)nc2n(CCC)c1=O | -0.9% | i | -2.4% | 12.6µM* | -10.8 | -14.0%
CNc1oc(-c2ccc(OCc3ccccc3)cc2)nc1C#N | -35.9% | i | -1.4% | 35.5µM* | x | -9.6%
COc1ccc2nc(NC(=O)c3ccc(F)cc3)sc2c1 | -114.0% | i | -2.1% | x | -9.2 | 0.0%
SMILES | gsp ag | pAkt inh | RXFP1 agonist | ClpP mod | RXFP1 antag | gsp antag
Cc1ccc(-n2nc(CO)c(C(=O)NCCO)n2)cc1 | x | x | 0.4% | 8.91µM* | 13.0 | x
Cc1ccc(C)c(NC(=O)c2cc3c([nH]c4ccccc43)c(C)n2)c1 | u | -101.3%* | 17.7% | 0.1% | 0.1 | 11.5%
CC(C)OC(=O)c1c(NC(=O)C2CC=CCC2C(=O)O)sc2c1CCCCC2 (stereo not given) | 22.1% | i | 11.8% | -7.2% | -12.6 | u
C=CCn1c(-c2ccc(C)cc2)nc2ccccc21 | 9.3% | u | 1.3% | 7.08µM* | 0.1 | u
O=C(Nc1ccc(-c2nc3c(ccc4ccccc43)o2)cc1)c1ccco1 | 6.9% | i | 5.4% | 12.6µM* | 6.5 | 3.2%
COc1ccccc1NCCC(=O)OCC(=O)NCc1ccco1 | -3.0% | -106.1%* | 0.9% | -1.3% | 1.6 | -1.6%
Cc1cc(C)cc(NC(=O)c2ccc(NC(=O)C3C4CC5OC(=O)C3C5C4)cc2)c1 (stereo not given) | -0.1%[15.4 µM] | i | 0.3% | 31.6µM* | 7.7 | 2.0%
Cc1cc(C(=O)N/N=C/c2ccc(OCc3ccccc3)cc2)c(C)o1 | 3.2%[15.4 µM] | i | -0.5% | x | -7.0 | -29.8%
CCN(CC)c1ccc(-n2cc3c(=O)n(C)c(=O)n(C)c3c2)cc1 | u | i | 16.5% | 35.5µM* | 11.3 | 25.4%
COc1cccc(C=NNc2nc3ccccc3s2)c1OC | 24.4% | i | x | x | -27.1 | 4.8%
OC(c1ccc(-c2ccccc2)cc1)c1ncc(-c2ccccc2F)[nH]1 (stereo not given) | x | i | x | -6.6% | x | x
COc1ccc(-c2c(C)nn3c(C(F)(F)F)cc(-c4ccc(Br)cc4)nc23)cc1 | x | x | -0.5% | -2.1% | 5.1 | x
CC(C)(C)NC(=O)CSc1nncn1NCc1cccc2ccccc12 | -2.3% | -113.2%* | -0.3% | -4.9% | -6.2 | 0.0%
CC1CCN(CC(=O)N2CCCc3c2c(=O)oc2ccc(OCc4ccccc4)cc32)CC1 | -0.5% | i | -1.3% | u | 3.2 | -1.0%
Cn1c(-c2ccc(Cl)nc2)nc2ccccc21 | 4.7% | i | 1.6% | 3.0% | 0.2 | 6.3%
Cc1cccc(-n2c(C)nnc2SCC(=O)NC(C)c2ccco2)c1 (stereo not given) | x | x | x | -1.7% | x | x
O=C(NCc1ccco1)c1ccc(Cn2c(SCc3ccccc3F)nc3cccnc32)cc1 | x | x | 4.9% | 4.4% | -5.4 | x
COC(=O)c1c(NC(=O)/C(C#N)=C/c2ccc(OC)cc2)sc2c1C(C(=O)OC)CC2 (stereo not given) | x | x | 1.6% | -0.1% | -0.7 | x
O=C(NCCSCc1ccco1)Nc1cc(Cl)cc(Cl)c1 | 5.3% | i | 1.4% | x | -71.4* | u
COc1ccc(NC(=O)Nc2cccc3c2O[C@@H](CN(C)S(=O)(=O)c2cn(C)cn2)[C@@H](C)CN([C@H](C)CO)C3=O)cc1 | x | i | x | 2.6% | x | 12.1%
O=C(CCc1ccccc1)NCCCNC(=O)CCc1ccccc1 | 14.8% | i | -0.8% | 1.8% | -4.1 | 12.0%
COC(=O)c1ccc(NC(=O)CN(C2CCCCC2)S(C)(=O)=O)cc1 | -3.1% | i | 1.3% | 0.708µM* | 8.8 | -6.4%
CC(C)NC(=O)COc1ccc2c(c1)C(=O)CC(C)(C)O2 | 4.7% | i | 5.0% | 4.7% | 4.8 | 0.9%
CCn1c2ccccc2c2nnc(SCC(=O)NCc3cccs3)nc21 | 0.6% | i | 5.3% | -0.6% | 5.1 | -3.2%
